Source: PubChem
MITF act – activators of MITF-driven TRPM1 promoter activity in SK-MEL-5 cells | SK-MEL-5 TRPM1-promoter luciferase, 24 h; % of positive control, neutral wells = 0 | 300,000 tested, 0.75% active | AID 588334 | activation, % at 12.5 µM;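 active means mean activation of at least 80% with every replicate also reaching 80%; inconclusive means mean reaches 80% but some replicate falls short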;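 further: 0% = neutral control wells and 100% = parthenolide positive control wells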
esBAF inh – blocks esBAF chromatin remodeling in mouse ES cells; Bmi1-luciferase knock-in reporter, 24 h; 100% = twice the neutral-well signal; reporter increase, % at 12.5 µM; 350,000 tested, 2% active; AID 602393; in the data active means activation above about 40%; inconclusive means no clear call, values can overlap the other calls;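 further: 0% = median of the plate's neutral control wells and 100% = double that signal; a rise in the Bmi1 reporter signal indicates esBAF inhibition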
Statin myotox sup – suppression of simvastatin myotoxicity. rescue of ATP level, % at 7.49 µM. AID 602340. 330,000 tested, 0.78% active. C2C12 myotubes + simvastatin, ATP luminescence, 48 h; scaled: DMSO 0, geranylgeraniol control 100;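 active means mean ATP rescue above about 67%, or every replicate alone reaching that limit, limit read from the data, passing the limit was not always enough; inconclusive means no clear call, values can overlap the other calls; inactive means mean under the limit and some replicate under it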;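 further: myotubes were challenged with 10 µM simvastatin during compound exposure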
Wnt act – activators of Wnt/beta-catenin signaling. Wnt/beta-catenin reporter cell assay, activator, plate reader. activation, % at 9.35 µM. 300,000 tested, 1.2% active. AID 743398; in the data active means activation above about 30%, passing the limit was not always enough; inconclusive means no clear call, values can overlap the other calls;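 further: 0% = neutral control wells and 100% = positive control wells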
FXN GAA850 act – frataxin GAA850 promoter activation | HEK293 lucGAA850 FXN promoter luciferase reporter, 24 h; percent of 10 µM SAHA response | activation, % at 6 µM | 360,000 tested, 0.56% active;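 active means activation above the average of all compounds screened plus 3 SD, cutoff fixed separately per campaign, cut at about 7.5% in these data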;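 further: 0% = DMSO wells and 100% = 10 µM SAHA wells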
The depositor's hits bear a star; ? = inconclusive; / = no result given. A selection: hits, their analogues and other compounds. The true share with any hit is near 3.3%.

SMILES	MITF act	esBAF inh	Statin myotox sup	Wnt act	FXN GAA850 act
C[C@H]1CN([C@@H](C)CO)C(=O)Cc2cc(NC(=O)CCCCCC(=O)Nc3ccccc3N)ccc2O[C@H]1CN(C)Cc1ccccc1	/	-13	73*	/	/
CC1=NN(C(N)=S)C(=O)C1N=Nc1cccc(C(=O)O)c1 (stereo not given)	/	-8	-2	-1	0
COc1ccccc1CC(=O)Nc1ccc(-c2noc(COc3ccc(Br)cc3)n2)cc1	/	/	/	/	-1
Cc1cc(NC(=O)C(C)C)ncc1NC(=O)c1ccco1	23	7	-5	0	2
CC1CCC(NC(=O)CCNC(=O)c2ccc(Br)cc2)CC1 (stereo not given)	82*	?	-10	-5	4
Cc1occc1C(=O)Nc1ccc2c(c1)OCO2	79	/	/	/	1
CC(=O)Nc1ccc(NC(=O)c2ccc(-c3ccccc3Cl)o2)cc1	57	43*	-14	4	4
Cc1nn(-c2nc3ccccc3s2)c(C)c1Oc1ccccc1O	77	45*	7	/	-7
Cc1ccc(C)c(-c2csc(-c3cccnc3)n2)c1	3	6	-14	4	0
CO[C@H]1CN(C)C(=O)c2ccc(NC(=O)c3cccc(F)c3)cc2OC[C@@H](C)N(CC2CC2)C[C@H]1C	/	0	-7	/	/
C[C@H]1CN([C@@H](C)CO)C(=O)c2cccc(NC(=O)C3CCOCC3)c2O[C@H]1CN(C)CC1CCCCC1	/	1	-8	/	/
COc1ccc(CNS(=O)(=O)c2ccc3c(c2)CCN3C(=O)C2CCC2)cc1	-4	1	113*	0	2
CCC(=O)N(C)C[C@@H]1Oc2cc(C3=CCCCC3)ccc2S(=O)(=O)N([C@H](C)CO)C[C@@H]1C	/	/	8	/	/
CCCN1[C@H](C(=O)N[C@@H](C)c2ccccc2)[C@@H](CO)[C@@H]2Cn3c(ccc(-c4cccc(F)c4)c3=O)[C@@H]21	/	3	7	/	/
O=C(NCC(c1ccco1)N1CCOCC1)c1c(F)cccc1F (stereo not given)	-3	/	2	0	0
Clc1cccc(OCc2nnc(-c3ccccc3Br)o2)c1	56	31	-10	9	4
C[C@H]1CCCCO[C@H](CN(C)C(=O)Nc2cccc3ccccc23)[C@@H](C)CN([C@@H](C)CO)C(=O)c2cc(NS(=O)(=O)c3cn(C)cn3)ccc2O1	/	3	/	/	/
COC(=O)[C@@H]1[C@@H](CO)[C@@H]2Cn3c(ccc(-c4ccccc4F)c3=O)[C@@H]2N1C(=O)c1ccccn1	/	1	14	/	/
CCc1ccc(N2CSC3=C(C#N)C(c4cccs4)CC(=O)N3C2)cc1 (stereo not given)	-5	0	-14	/	-1
Cc1ccc(C(=O)NCCCc2ccccc2)s1	87*	/	/	53*	3
C[C@H]1CN([C@@H](C)CO)C(=O)Cc2cc(NC(=O)CCCCCC(=O)Nc3ccccc3N)ccc2O[C@@H]1CN(C)Cc1ccc(Oc2ccccc2)cc1	/	12	102*	/	/
O=C(NC1=NCCS1)c1ccc(C(F)(F)F)cc1	87*	53*	-6	7	5
C[C@@H]1CCCCO[C@@H](CN(C)C(=O)CCCN(C)C)[C@H](C)CN([C@@H](C)CO)C(=O)c2cc(NC(=O)Nc3ccc(F)cc3)ccc2O1	/	-2	/	/	/
Cc1cc(=O)oc(C)c1C(=O)NCCC(C)C	3	-1	-24	-2	0
O=[N+]([O-])c1ccccc1N/N=C/c1c[nH]c2ccccc12	15	43*	20	/	5
SMILES	MITF act	esBAF inh	Statin myotox sup	Wnt act	FXN GAA850 act
CC1CC(C)CN(CCCNC(=O)c2ccc3c(c2)NC(=O)C(N2CCCCC2)S3)C1 (stereo not given)	2	19	107*	/	-3
CC(C)CC#Cc1cnc2c(c1)C(=O)N([C@H](C)CO)C[C@H](C)[C@H](CN(C)S(C)(=O)=O)O2	/	5	2	/	/
COc1cc(-c2nc(-c3ccccn3)no2)cc(OC)c1OC	63	50*	4	/	3
CCCNC(=O)N1C[C@@H](C)[C@@H](OC)CN(C)C(=O)c2ccc(NC(=O)CCC)cc2OC[C@@H]1C	/	-1	-10	/	/
Clc1ncnc2c1oc1ccccc12	7	52*	-10	67*	1
COc1ccc(C(=O)c2ccc(OC)cc2O)c(O)c1	75	50*	128*	24	4
Brc1ccc(-c2nn3c(Cc4ccccc4)nnc3s2)o1	-9	-3	72*	/	-1
COc1ccc(N2CCN(c3cnc4ccccc4n3)CC2)cc1	97*	53*	5	10	5
O=C(Nc1ccc2c(c1)OCCO2)c1ccccc1F	/	-30	-9	5	1
CC1CCCCC1NC(=O)COc1ccccc1C#N (stereo not given)	6	53*	-2	8	1
C[C@@H]1CN([C@@H](C)CO)C(=O)c2cc(NS(C)(=O)=O)ccc2O[C@H]1CN(C)S(=O)(=O)c1ccccc1	/	6	/	/	/
CCc1nc(NCc2ccccn2)c2oc3ccccc3c2n1	-9	-21	-27	/	-2
Cc1noc(C)c1S(=O)(=O)Nc1ccc2c(c1)C(=O)N([C@H](C)CO)C[C@H](C)[C@@H](CN(C)CC1CCCCC1)OCCCC[C@H](C)O2	/	4	-35	/	/
O=C(NC1CCCC1)N1CCCCN2[C@H](CO)[C@H](c3ccc(/C=C/c4ccccc4)cc3)[C@@H]2C1	/	-4	11	/	/
COc1cccc(C(=O)Nc2ccc(NC(=O)C3CCCCC3)nc2)c1	9	-5	-40	0	-1
c1ccc(CSc2nnc(-c3c[nH]c4ccccc34)o2)cc1	64	53*	/	11	2
O=C(NC1CCCCC1)N[C@H]1CC[C@H](CC(=O)N2CCOCC2)O[C@H]1CO	/	-6	4	/	/
